Assay outcomes: PubChem, National Center for Advancing Translational Sciences (NCATS)
Hits are enriched below; roughly 9.8% of the tested compounds scored in any of these assays.
HTT aggregate: reduces HttQ103-GFP aggregates in PC12 cells; PC12 HttQ103-GFP aggregates, Acumen cytometry, 40 h; Potency, µM (series often up to 46.1 µM), inactives show at the highest dose activity change, negative = inhibition, actives largely listed as inhibitors; 220,000 tested, 1.1% active; AID 1688; also: potency is read from the fitted curve at half-maximal effect; % is scaled to controls: 0 for no effect and ±100 for the full control effect; nearly all actives have a fitted effect of over 60% in size
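Compounds (qHTS titration) were added to PC12 cells expressing an ecdysone-driven HTT exon 1 Q103–GFP fusion after induction with 100 nM tebufenozide. Aggregate formation was measured as GFP objects in cell lysates.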
ALDH1A1 inh: blocks purified human ALDH1A1 activity | P00352 | Purified ALDH1A1, NADH fluorescence, propionaldehyde substrate | Potency, µM (doses to about 75.3 µM), for inactives: at the highest dose activity, negative = inhibition, most hits filed as inhibitors | 220,000 tested, 7.3% active | AID 1030; active = well fitted inhibition curve with a large enough effect, not every such curve was filed as active; inconclusive = small, poorly fitted or top-dose-only effect, or another doubt; inactive = no such curve, though single readings can be large or run the other way;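 also: potency is read from the fitted curve at half-maximal effect; plate controls were no enzyme wells and a reference inhibitor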
HPGD inh: blocks human HPGD enzyme activity; P15428; purified HPGD, NADH fluorescence kinetic, PGE2 substrate; Potency, µM, inactives show at the highest dose activity change, negative = inhibition, actives largely listed as inhibitors; 150,000 tested, 4.3% active; AID 894; active = well fitted inhibition curve with a large enough effect, not every such curve was filed as active; inconclusive = small, poorly fitted or top-dose-only effect, or another doubt; inactive = no such curve, though single readings can be large or run the other way; also: potency is read from the fitted curve at half-maximal effect; % is scaled to controls: 0 for no effect and ±100 for the full control effect
Target sequence (P15428 whole entry, looked up): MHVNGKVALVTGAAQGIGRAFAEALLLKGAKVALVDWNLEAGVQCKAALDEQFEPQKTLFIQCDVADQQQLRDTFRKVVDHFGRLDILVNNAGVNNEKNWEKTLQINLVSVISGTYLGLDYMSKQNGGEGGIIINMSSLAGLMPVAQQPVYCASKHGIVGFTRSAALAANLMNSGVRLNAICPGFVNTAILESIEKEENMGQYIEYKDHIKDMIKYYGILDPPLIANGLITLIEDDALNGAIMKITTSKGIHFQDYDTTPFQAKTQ
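NADH formation kinetics: reaction with 30 uM PGE2 and 1 mM NAD+ (final), 20 nM enzyme, Tris-HCl pH 8 with Tween 20, after 15 min compound preincubation at room temperature. Fluorescence change, last versus first of five reads.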
CBFb-RUNX1 inh: blocks binding between human CBF-beta and RUNX1; Q01196+Q13951; AlphaScreen CBFb-His/RUNX1-biotin binding, biochemical; Potency, µM (highest dose often 59.8 µM), for inactives: at the highest dose activity, negative = inhibition, usual class: inhibitors; 230,000 tested, under 10 active; also: % of control where 0% means no effect
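Interaction loss through any mechanism counts as activity. Pre-formed complex of His-CBF-beta and biotin-RUNX1 (30 nM apiece) is incubated with compound 15 min, then with 50 ng nickel and 50 ng streptavidin beads for 90 min before AlphaScreen detection.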
HTT ATP protect: protects HTT-Q103 PC12 cells, measured by ATP; Potency, µM (highest dose often 56.4 µM), without a hit: cytoprotection (ATP increase), hits mostly activators; 230,000 tested, 0.14% active; PC12 HTT-Q103 induced, cytoprotection, ATP luminescence, 40 h; AID 1471; also: potency is read from the fitted curve at half-maximal effect; % of control where 0% means no effect; nearly all actives have a fitted effect of over 45% in size
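Quantitative HTS on tebufenozide-induced (100 nM) PC12 cells expressing HTTQ103 exon 1–GFP; compounds tested as a concentration series; survival measured via cellular ATP.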
JMJD2E inh: JMJD2E (human) inhibition; B2RXH2; JMJD2E catalytic domain, FDH-coupled NADH fluorescence (FDH is formaldehyde dehydrogenase); Potency, µM (top dose mostly 57.1 µM), inactives show at the top dose activity change, negative = inhibition, hits mostly inhibitors; 230,000 tested, 1.6% active; AID 2147; active = well fitted inhibition curve with a large enough effect, not every such curve was filed as active; inconclusive = small, poorly fitted or top-dose-only effect, or another doubt; inactive = no such curve, though single readings can be large or run the other way;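 also: potency is read from the fitted curve at half-maximal effect; 0% = wells with enzyme and -100% = buffer wells without enzyme; nearly all actives have a fitted effect of over 50% in size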
Target sequence (B2RXH2 1-337 limits assumed): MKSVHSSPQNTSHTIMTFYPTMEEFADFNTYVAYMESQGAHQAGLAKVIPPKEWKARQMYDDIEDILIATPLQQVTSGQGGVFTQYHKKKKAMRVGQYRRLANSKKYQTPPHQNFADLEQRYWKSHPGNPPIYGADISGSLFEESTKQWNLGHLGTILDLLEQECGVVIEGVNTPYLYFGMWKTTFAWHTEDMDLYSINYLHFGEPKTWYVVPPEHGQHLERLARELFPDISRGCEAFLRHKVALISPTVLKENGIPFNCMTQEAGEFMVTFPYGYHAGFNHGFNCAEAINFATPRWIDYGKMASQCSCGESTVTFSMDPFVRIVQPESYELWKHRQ
Active calls of the source: *; u = inconclusive; x = not tested or not shown; [ ] = remark or other dose. Unless noted, calls follow the shape of the dose curve; as a rule, active = well fitted curve in the direction sought with a large enough effect; inconclusive = small, poorly fitted or top-dose-only effect, or another doubt; inactive = no such curve, though single readings can be large; an effect the other way counts as inactive or inconclusive.

SMILES	HTT aggregate	ALDH1A1 inh	HPGD inh	CBFb-RUNX1 inh	HTT ATP protect	JMJD2E inh
N#CC(C#N)=CNc1cccnc1	-4%[9.22 µM]	11%	x	10%	3%[10 µM]	3%
Cc1ccc(S(=O)(=O)N/N=C/c2ccc(O)c(O)c2)cc1[N+](=O)[O-]	-17%	u	x	4%	-27%	28µM*
O=c1c2c3c(sc2nc2n1CCCCC2)CCCC3	1%	35µM*	u	0%	-15%	-9%
CN1CCS/C1=C/C=C1\SC(=S)N(CC(=O)O)C1=O	-5%[9.22 µM]	11µM*	x	-4%	-3%[10 µM]	2%
Fc1ccccc1N1CCN(C(c2cccs2)c2nnnn2CCc2ccccc2)CC1 (stereo unspecified)	-9%	u	-10%	2%	36%	-10%
C=CCn1c(SCc2csc(C)n2)nc2sc3c(c2c1=O)CCCCC3	u	22µM*	-6%	10%	-4%	-11%
Cc1ccc2oc3c(c(=O)c2c1)C(c1cccc(Cl)c1)N(CCCN1CCOCC1)C3=O (stereo unspecified)	-31%	13µM*	0%	2%	6%[10 µM]	-8%
Cc1nn(-c2ccccc2)c2c1C(c1cccs1)C(C#N)=C(N)O2 (stereo unspecified)	9%	11µM*	u	-16%	-13%	-23%
COc1ccc(NC(=O)CN2CCN(c3ccccc3Cl)CC2)cc1	1%	u	-5%	-3%	5%[10 µM]	10%
C=CCNC(=S)Nc1sc2c(c1C(N)=O)CCCC2	0%[9.22 µM]	x	x	-2%	4%[10 µM]	-2%
C/C(CS(=O)(=O)c1ccccc1)=N\O	-5%[9.22 µM]	13%	x	3%	11%	-6%
Cc1c(C(N)=O)sc(N)c1C(=O)OC(C)C	5%	-5%	-22%	1%	13%	-4%
N=C1C(c2nc3ccccc3s2)=C(O)CN1Cc1ccco1	0%	22µM*	u	-5%	-23%	u
C[n+]1ccc(CC2C(=[N+]([O-])[O-])C=Nc3ncnn32)cc1 (stereo unspecified)	19%	1%	x	3%	1%	-1%
CSCC[C@H](NC(=O)[C@H](Cc1c[nH]c2ccccc12)NC(=O)CNC(=O)[C@H](Cc1ccc(O)cc1)NC(=O)[C@H](C)NC(=O)[C@H](CCC(=O)O)NC(=O)[C@H](CCC(=O)O)NC(=O)[C@H](CCC(=O)O)NC(=O)[C@H](CCC(=O)O)NC(=O)[C@H](CCC(=O)O)NC(=O)[C@H](CC(C)C)NC(=O)[C@H](Cc1c[nH]c2ccccc12)NC(=O)[C@@H]1CCCN1C(=O)CNC(=O)[C@@H]1CCC(=O)N1)C(=O)N[C@@H](CC(=O)O)C(=O)N[C@@H](Cc1ccccc1)C(=O)NCC(=O)O	x	x	x	18%	x	x
O=c1c(O)c(-c2ccccc2)oc2cccc(O)c12	x	11%	u	x	x	u
C=CCn1c(-c2cccc(Cl)c2)n[nH]c1=S	6%	11µM*	u	3%	5%	u
COCCCNC(=O)C1CCC(CNS(=O)(=O)c2ccc(C)cc2)CC1 (stereo unspecified)	-3%	11µM*	x	3%	-13%[10 µM]	11%
CC(C)CCn1cnc2c(sc3nc4c(cc32)CSC(C)(C)C4)c1=O	22%	1.8µM*	-10%	0%	-2%[10 µM]	8%
COc1ccc(C(=O)NC(=S)Nc2cccc(NC(=O)c3ccco3)c2)cc1[N+](=O)[O-]	8%	3.5µM*	-8%	-1%	-5%[10 µM]	1%
CCOC(=O)N1CCN(S(=O)(=O)c2cc(C)c(C)cc2C)CC1	-12%	-8%	-12%	11%	8%[1.9 µM]	-2%
COc1ccc([N+](=O)[O-])cc1NC(=O)C(C)OC(=O)c1cccnc1 (stereo unspecified)	16%	7%	x	-4%	-1%	-5%
CCOc1cc(CNC2CCCC2)c(Cl)cc1OCC(=O)Nc1ccccc1	-4%	-7%	x	1%	-12%	2%
Cc1nn2c(CN(C(=O)COc3ccccc3)c3ccccc3)nnc2c2ccccc12	-3%	11µM*	-22%	0%	31%[10 µM]	3%
COc1cccc(NC(=O)Cn2cc3c(n2)CCCCC3)c1	10%	u	-16%	0%	5%	-4%
SMILES	HTT aggregate	ALDH1A1 inh	HPGD inh	CBFb-RUNX1 inh	HTT ATP protect	JMJD2E inh
CC(C)C(=O)Nc1ccc(NC(=O)c2ccco2)cn1	-5%	28µM*	x	1%	-20%[10 µM]	u
Cc1ccc(C(=O)Nn2cnnc2)cc1S(=O)(=O)N1CCOCC1	-16%[9.22 µM]	x	x	3%	8%[10 µM]	3%
O=C1c2ccccc2NC(c2ccc(O)cc2)N1Cc1ccco1 (stereo unspecified)	1%	u	u	-2%	7%	u
Cc1ccc(C(=O)O/N=C2\CC3CCC2(C)C3(C)C)cc1 (stereo unspecified)	1%	13µM*	-5%	25%	3%[10 µM]	-7%
COc1ccc(C(=O)N2CCOCC2)cc1Br	2%	10%	-16%	9%	15%	4%
O=c1cc(CN2CCN(c3ccccc3F)CC2)c2cc(O)c(-c3ccccc3)cc2o1	27%	28µM*	-23%	6%	x	-19%
NC(=O)CC[C@H](NC(=O)c1ccc(F)cc1)C(=O)OCC(=O)Nc1ccc(N2CCOCC2)cc1	10%	11µM*	-6%	5%	-3%[0.074 µM]	5%
CCN(CC)S(=O)(=O)c1cccc(-c2nnc(SC(C)C#N)n2Cc2ccccc2)c1 (stereo unspecified)	-12%	7.9µM*	-1%	9%	-26%	5%
CCOc1cc(/C=N/N2C(=O)NC3(CCCCC3)C2=O)cc(Br)c1O	4%	15µM*	x	-6%	-48%	u
CCC(CC)C(=O)Nc1nnc(-c2cccs2)s1	-10%	u	u	0%	-22%	u
O=S(=O)(Nc1ccc2c3c(cccc13)CC2)c1ccc(F)cc1	-27%	13µM*	-15%	8%	-29%	1%
Cc1sc(NC(=O)/C=C/c2ccco2)c(C(=O)O)c1C	1%[9.22 µM]	x	x	-6%	-28%[10 µM]	-12%
Cc1ccc(C)n1CCN1CCN(S(=O)(=O)c2ccc(F)cc2F)CC1	8%[9.22 µM]	u	x	-5%	-1%[10 µM]	-26%
CCC(Sc1nnc2c3ccccc3n(CC)c2n1)C(=O)Nc1sc2c(c1C#N)CCCC2 (stereo unspecified)	-3%	18µM*	-29%	3%	-120%	0%
COc1ccc2c(c1)C=C(C(=O)OCc1cccnc1)CO2	-1%	8.9µM*	x	-4%	-22%	-21%
O=C(CSc1ncn(-c2ccccc2)n1)N1CCN(c2ccccc2)CC1	-1%	14µM*	28µM*	5%	-2%[0.074 µM]	-3%
COc1ccc(Cn2c(=S)[nH]c3ccccc32)cc1	27%[9.22 µM]	-4%	x	-1%	-21%	u
O=C(O)c1cc(=O)c2c(Cl)cc(Cl)cc2[nH]1	x	-1%	28µM*	-3%	27%	-16%
CCN1C(=O)c2ccccc2S(=O)(=O)c2ccc(C(=O)N3CCOCC3)cc21	-10%	-11%	-8%	-1%	u	3%
FC(F)Sc1ccc(NC(=S)NC2CCCC2)cc1	-17%	7%	x	8%	-63%	-4%
